Test results taken from PubChem BioAssay AID430 (Sanford-Burnham Center for Chemical Genomics, 2006).
In all, about 63,000 compounds went through this assay and about 1,100 (1.7%) were called active. Rule as the data show it: active = cytotoxicity above about 50%; inactive = the rest. The full list was thinned out, with actives kept by preference. Potency and affinity values are given separately.

Assay: cytotoxicity in HPDE-C7 cells, cell-based, fluorescence, HTS (AID 430);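 also: cells exposed to compound for 48 hours before viability readout; 0% = vehicle and 100% = reference cytotoxic drug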
Settings: HPDE-C7 pancreatic duct cells viability, at 10 µM, stronger effect = higher value

Structure (SMILES)	cytotoxicity
CCCn1c(NC(=O)c2ccc(Cl)c(S(=O)(=O)N3CCCC3)c2)nc2ccccc21	16.1% (inactive)
Cc1cc(C)nc(NCCCc2ccccc2)n1	-5.9% (inactive)
O=S(=O)(N1CCCCC1)N1CCN(S(=O)(=O)N2CCCCC2)CC1	0.2% (inactive)
CNS(=O)(=O)c1ccc(Oc2ccc(S(=O)(=O)NC)cc2)cc1	5% (inactive)
CN(C)C(=O)N1CCC(C(=O)NCc2ccccc2)CC1	-9.6% (inactive)
COc1ccc(C(C)=O)cc1COC(=O)c1ccc(S(=O)(=O)N2CCOCC2)cc1	21% (inactive)
COC(=O)C1=C(C)N(CC2CCCO2)C(=O)C1 (configuration not stated)	6% (inactive)
Cc1nc(NCCNC(=O)c2ccco2)c2c(C)c(C)sc2n1	-13.6% (inactive)
COc1cccc(/C(O)=C2/C(=O)C(=O)N(CCN3CCOCC3)C2c2cccnc2)c1 (configuration not stated)	-7.7% (inactive)
CN(C)CCN1C(=O)C(O)=C(C(=O)c2ccco2)C1c1ccccc1F (configuration not stated)	-4.8% (inactive)
CCn1c2ccccc2c2cc(NC(=O)N3CCOCC3)ccc21	6.2% (inactive)
Oc1ccccc1C1Nc2cccc3cccc(c23)N1	-21.5% (inactive)
COc1ccc(-c2oc3ncnc(NCCCN4CCOCC4)c3c2-c2ccc(OC)cc2)cc1	67.3% (active)
CC(=O)c1cccc(S(=O)(=O)NCC(c2ccco2)N2CCCCC2)c1 (configuration not stated)	1% (inactive)
COc1cc(Br)cc(CN2CCN(C=O)CC2)c1O	-1.6% (inactive)
CCCCCC(=O)O[C@]1(C(C)=O)CC[C@H]2[C@@H]3CCC4=CC(=O)CC[C@]4(C)[C@H]3CC[C@@]21C	116% (active)
COC(=O)c1ccccc1NC(=O)Cn1c(-c2nonc2N)nc2ccccc21	47% (inactive)
CCN1CCN(CC(=O)Nc2ccccc2)C(=O)C1=O	-4.7% (inactive)
CCCn1c(=O)c(C(=O)Nc2nnc(CC)s2)c(O)c2ccccc21	51.2% (active)
CCc1c(C)nc(Nc2nc(C)c3cc(OC)ccc3n2)[nH]c1=O	56.1% (active)
O=C(Oc1c(Cl)cc(Cl)c2cccnc12)N1CCCCC1	-1.1% (inactive)
COC(=O)/C(=C1/Oc2cc3c(cc2S1)OCO3)C(F)(F)F	-28.2% (inactive)
Cc1ccc2cccc(S(=O)(=O)N3CCN(c4cccc(Cl)c4)CC3)c2n1	7% (inactive)
Cc1nc(NC(=O)c2ccccc2)sc1-c1csc(NCc2ccco2)n1	63.4% (active)

Structure (SMILES)	cytotoxicity
COc1ccc(C2c3c(-c4ccccc4O)n[nH]c3C(=O)N2CCc2ccc(OC)c(OC)c2)cc1 (configuration not stated)	36.9% (inactive)
N#Cc1c(-c2ccccc2)cc(C2CC2)nc1N	-2.8% (inactive)
CCN(CCCNC(=O)Cn1ncc2c(=O)oc3ccccc3c21)c1cccc(C)c1	55.1% (active)
Cc1cc(C)nc(SC2=CS(=O)(=O)c3ccccc32)n1	4.3% (inactive)
O=C(NC(C(=O)c1ccccc1)n1ccc(=O)[nH]c1=O)c1ccccc1 (configuration not stated)	23.4% (inactive)
Cc1ccc(C)c(Cn2c(=O)n(CCC(=O)NCc3ccco3)c(=O)c3ccccc32)c1	-14.5% (inactive)
Cc1cc(C)c2[nH]c(=O)c(C(c3nnnn3C3CCCC3)N3CCOCC3)cc2c1 (configuration not stated)	-7.3% (inactive)
COc1cccc(N2CCN(C(=O)CCn3c(=S)[nH]c4cc5c(cc4c3=O)OCO5)CC2)c1	-14.3% (inactive)
Cc1ccc(-c2nsc3c(N4CCN(C(=O)c5ccco5)CC4)ncnc23)cc1	-21.7% (inactive)
CC(NC(=O)c1cccs1)c1ccc2c(c1)OCO2 (configuration not stated)	-2.3% (inactive)
Cc1ccc(S(=O)(=O)NC(=O)Nn2c(C)nnc2C)cc1	-7.7% (inactive)
CCc1nnc(NC(=O)c2cnccn2)s1	-17.9% (inactive)
COc1ccc(-c2cc(C(F)(F)F)nc(N3CCCCC3)n2)cc1OC	-20.9% (inactive)
COC(=O)c1ccc(-c2nc3ccccc3o2)cc1	-9.2% (inactive)
CCC(O)c1cc2c(cc1NC(=O)c1ccc(C)cc1)OCCO2 (configuration not stated)	-1.6% (inactive)
O=C(O)C1CCCCC1C(=O)OCCCCOC(=O)C1CCCCC1C(=O)O (configuration not stated)	3.9% (inactive)
O=C(O)C1CC(=O)N(Cc2ccccc2)C1 (configuration not stated)	-5.6% (inactive)
CN(Cc1cccs1)C(=O)COc1ccc(-c2nnco2)cc1	-5.5% (inactive)
Oc1ccccc1-c1nnc(COc2ccc(Cl)cc2Cl)o1	35.9% (inactive)
Cn1c(C(=O)N2CCN(c3ccccc3F)CC2)cc2c(=O)n(C)c3ccccc3c21	5.3% (inactive)
COC(=O)c1ccc(Nc2cc(C)nc3nc(C)nn23)cc1	5.7% (inactive)
CCCn1c(=O)c(C(=O)Nc2cnccn2)c(O)c2ccccc21	-11.9% (inactive)
CCC(=O)Nc1c(C#N)c2nc3ccccc3nc2n1-c1ccccc1C	2.9% (inactive)
